In the supplement of paper PMC10849652:
The full data set covers some 7,900 targets. This sample favours those with a hit. About 0.6% of all pairs of compound and target were hits. Unmarked numbers belong to inactive results.

Compound: C1CCN(C1)C(=O)NC2=CC=CC(=C2)NC3=NC=C(C(=N3)NCCC4=CN=CN4)Br
Assay: log2 fold change, soluble protein after heating vs DMSO (PISA); higher = thermal stabilisation; K562 cells, 10 uM, 30 min; active = over 0.2 and 3.5 SD of the protein, either way, in both replicates (recomputed)
Summary of the method: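 K562 cells at 2×10^6 cells/mL were given 10 μM compound for 30 min. Aliquots then went through 3 min of heating across 48°C-58°C, were pooled, and were extracted in PBS with 0.5% NP-40 at 4°C, and the supernatant after 21,000xg for 90 min was quantified by TMTpro 16plex LC-MS/MS with channel sums equalised. Thermal stability relative to control samples, from duplicates, is given as log2 fold change.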

Sequence of UniProt Q8WYH8 (Q8WYH8 whole entry, looked up): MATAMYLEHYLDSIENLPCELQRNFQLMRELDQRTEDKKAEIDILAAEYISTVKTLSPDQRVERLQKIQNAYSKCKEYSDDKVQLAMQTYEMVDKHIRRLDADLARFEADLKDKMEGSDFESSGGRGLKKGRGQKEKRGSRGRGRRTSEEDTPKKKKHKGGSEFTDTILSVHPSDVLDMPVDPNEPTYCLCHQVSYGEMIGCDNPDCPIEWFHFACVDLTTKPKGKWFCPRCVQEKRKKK
Sequence of UniProt O43934 (O43934 whole entry, looked up): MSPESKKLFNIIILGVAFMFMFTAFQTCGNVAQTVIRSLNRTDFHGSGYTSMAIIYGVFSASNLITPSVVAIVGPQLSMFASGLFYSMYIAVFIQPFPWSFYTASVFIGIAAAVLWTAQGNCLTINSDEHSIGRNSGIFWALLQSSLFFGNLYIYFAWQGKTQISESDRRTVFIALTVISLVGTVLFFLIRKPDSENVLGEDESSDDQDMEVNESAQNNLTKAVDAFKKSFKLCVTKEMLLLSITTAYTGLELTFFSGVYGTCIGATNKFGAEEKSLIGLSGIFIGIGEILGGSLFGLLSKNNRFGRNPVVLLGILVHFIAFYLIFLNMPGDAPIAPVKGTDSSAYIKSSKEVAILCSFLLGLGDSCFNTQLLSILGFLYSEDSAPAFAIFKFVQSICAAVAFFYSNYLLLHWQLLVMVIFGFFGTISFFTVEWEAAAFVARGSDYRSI
Sequence of UniProt Q9P244 (Q9P244 whole entry, looked up): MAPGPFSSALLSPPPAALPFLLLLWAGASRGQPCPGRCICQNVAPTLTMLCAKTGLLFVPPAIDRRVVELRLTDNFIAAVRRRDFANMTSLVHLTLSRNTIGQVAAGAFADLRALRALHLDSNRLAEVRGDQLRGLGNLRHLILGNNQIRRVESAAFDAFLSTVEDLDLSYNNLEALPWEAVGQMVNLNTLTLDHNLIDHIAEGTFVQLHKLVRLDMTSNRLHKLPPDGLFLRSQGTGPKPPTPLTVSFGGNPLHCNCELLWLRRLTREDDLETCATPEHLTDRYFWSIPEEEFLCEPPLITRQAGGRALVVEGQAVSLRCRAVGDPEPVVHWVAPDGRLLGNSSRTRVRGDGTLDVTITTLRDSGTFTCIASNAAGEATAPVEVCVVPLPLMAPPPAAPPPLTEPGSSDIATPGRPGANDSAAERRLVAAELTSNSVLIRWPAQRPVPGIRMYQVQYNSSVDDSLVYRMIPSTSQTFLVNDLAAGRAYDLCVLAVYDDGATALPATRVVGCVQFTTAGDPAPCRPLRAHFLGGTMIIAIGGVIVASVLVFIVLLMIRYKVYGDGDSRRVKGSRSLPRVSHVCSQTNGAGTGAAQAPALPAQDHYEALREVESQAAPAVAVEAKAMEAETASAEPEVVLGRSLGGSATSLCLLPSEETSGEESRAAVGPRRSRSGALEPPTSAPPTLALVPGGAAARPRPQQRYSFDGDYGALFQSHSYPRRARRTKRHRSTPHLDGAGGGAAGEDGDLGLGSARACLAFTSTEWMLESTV
Sequence of UniProt Q13422 (Q13422 whole entry, looked up): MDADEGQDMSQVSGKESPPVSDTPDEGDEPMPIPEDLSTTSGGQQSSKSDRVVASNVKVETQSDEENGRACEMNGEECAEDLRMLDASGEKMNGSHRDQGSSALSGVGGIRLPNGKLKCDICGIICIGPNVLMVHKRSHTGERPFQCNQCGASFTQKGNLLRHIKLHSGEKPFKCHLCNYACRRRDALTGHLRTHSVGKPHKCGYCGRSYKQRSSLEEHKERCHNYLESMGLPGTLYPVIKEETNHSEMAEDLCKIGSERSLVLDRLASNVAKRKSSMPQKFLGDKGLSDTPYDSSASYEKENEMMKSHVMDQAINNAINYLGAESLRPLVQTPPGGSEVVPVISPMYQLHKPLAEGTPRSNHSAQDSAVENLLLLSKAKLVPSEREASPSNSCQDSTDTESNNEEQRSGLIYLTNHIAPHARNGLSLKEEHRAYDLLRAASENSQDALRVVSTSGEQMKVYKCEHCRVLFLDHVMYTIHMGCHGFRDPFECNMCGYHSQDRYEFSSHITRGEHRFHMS
Sequence of UniProt Q9C099 (Q9C099 whole entry, looked up): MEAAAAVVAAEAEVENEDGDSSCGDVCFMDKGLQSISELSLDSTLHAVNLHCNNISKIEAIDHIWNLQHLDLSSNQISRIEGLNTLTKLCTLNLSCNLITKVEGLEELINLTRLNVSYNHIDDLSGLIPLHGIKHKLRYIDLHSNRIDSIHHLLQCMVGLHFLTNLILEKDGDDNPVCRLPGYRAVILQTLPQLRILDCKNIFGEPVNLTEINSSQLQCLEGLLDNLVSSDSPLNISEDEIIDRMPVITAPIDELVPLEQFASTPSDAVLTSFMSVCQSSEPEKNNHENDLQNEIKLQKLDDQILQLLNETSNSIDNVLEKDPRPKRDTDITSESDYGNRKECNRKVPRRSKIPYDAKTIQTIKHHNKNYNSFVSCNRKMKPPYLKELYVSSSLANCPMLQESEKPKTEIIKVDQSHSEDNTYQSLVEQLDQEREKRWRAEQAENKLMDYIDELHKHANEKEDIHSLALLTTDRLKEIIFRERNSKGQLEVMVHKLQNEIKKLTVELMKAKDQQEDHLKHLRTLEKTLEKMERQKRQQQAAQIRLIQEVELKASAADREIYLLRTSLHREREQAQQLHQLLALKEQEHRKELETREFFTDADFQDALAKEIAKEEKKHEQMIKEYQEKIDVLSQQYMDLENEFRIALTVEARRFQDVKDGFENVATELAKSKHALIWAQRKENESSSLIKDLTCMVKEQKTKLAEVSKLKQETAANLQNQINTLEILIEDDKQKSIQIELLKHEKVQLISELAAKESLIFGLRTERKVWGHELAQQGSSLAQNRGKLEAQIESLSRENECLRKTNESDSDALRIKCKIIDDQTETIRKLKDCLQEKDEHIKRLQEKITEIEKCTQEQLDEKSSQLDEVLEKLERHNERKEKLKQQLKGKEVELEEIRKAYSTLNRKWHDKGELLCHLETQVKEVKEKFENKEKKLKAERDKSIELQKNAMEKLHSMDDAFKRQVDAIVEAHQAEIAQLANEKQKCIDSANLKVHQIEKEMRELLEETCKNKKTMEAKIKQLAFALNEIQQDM
Sequence of UniProt P17936 (P17936 whole entry, looked up): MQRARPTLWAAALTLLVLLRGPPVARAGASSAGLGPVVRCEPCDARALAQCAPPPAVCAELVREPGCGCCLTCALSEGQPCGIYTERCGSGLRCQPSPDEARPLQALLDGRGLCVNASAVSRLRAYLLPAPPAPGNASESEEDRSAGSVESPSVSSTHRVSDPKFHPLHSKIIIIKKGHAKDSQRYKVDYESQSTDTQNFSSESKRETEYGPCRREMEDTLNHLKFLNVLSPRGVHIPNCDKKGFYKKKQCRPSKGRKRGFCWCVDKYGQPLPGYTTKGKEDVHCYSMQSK
Sequence of UniProt P43361 (P43361 whole entry, looked up): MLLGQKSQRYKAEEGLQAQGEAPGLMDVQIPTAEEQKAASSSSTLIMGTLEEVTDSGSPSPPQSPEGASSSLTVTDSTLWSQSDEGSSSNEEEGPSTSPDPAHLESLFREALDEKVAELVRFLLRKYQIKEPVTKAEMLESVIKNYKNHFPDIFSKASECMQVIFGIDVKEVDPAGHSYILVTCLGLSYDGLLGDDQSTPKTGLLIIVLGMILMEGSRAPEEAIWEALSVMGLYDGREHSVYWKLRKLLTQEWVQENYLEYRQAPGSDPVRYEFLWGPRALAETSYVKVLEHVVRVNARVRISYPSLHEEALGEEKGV
Sequence of UniProt Q8TDD5 (Q8TDD5 whole entry, looked up): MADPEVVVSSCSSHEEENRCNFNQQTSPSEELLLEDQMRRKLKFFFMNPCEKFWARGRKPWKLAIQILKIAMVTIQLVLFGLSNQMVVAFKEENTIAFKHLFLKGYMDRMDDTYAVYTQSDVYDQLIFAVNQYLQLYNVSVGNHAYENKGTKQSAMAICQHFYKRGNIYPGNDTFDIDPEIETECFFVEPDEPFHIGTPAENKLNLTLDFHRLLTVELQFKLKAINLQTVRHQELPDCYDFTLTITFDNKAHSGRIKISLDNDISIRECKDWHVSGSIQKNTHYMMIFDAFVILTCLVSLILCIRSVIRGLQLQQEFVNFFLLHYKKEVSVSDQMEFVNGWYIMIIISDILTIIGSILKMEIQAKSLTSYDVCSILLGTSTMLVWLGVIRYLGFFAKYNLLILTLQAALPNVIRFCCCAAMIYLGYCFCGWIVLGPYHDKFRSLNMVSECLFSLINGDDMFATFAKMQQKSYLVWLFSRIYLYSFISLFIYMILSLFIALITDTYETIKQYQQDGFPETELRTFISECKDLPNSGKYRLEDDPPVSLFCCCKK
Sequence of UniProt P55082 (P55082 whole entry, looked up): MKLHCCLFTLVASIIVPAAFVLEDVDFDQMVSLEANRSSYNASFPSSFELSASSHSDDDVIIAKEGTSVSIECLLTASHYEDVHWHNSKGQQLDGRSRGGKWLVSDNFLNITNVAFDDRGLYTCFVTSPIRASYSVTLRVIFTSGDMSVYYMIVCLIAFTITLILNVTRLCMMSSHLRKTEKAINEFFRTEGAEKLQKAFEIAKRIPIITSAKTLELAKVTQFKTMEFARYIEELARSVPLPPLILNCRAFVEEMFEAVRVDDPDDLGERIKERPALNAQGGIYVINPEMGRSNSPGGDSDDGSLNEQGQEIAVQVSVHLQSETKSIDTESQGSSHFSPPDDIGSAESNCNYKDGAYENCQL
Sequence of UniProt Q16539 (Q16539 whole entry, looked up): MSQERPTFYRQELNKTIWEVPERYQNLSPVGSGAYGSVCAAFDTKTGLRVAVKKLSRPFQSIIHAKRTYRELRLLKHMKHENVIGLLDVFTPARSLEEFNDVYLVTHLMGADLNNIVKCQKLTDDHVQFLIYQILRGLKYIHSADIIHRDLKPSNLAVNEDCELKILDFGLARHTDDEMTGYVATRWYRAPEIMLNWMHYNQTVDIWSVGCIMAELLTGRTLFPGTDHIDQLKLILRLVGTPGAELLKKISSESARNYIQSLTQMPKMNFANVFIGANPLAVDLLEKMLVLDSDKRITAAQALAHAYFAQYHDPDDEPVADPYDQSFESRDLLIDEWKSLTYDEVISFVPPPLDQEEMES

| Target | log2 fold change |
| --- | --- |
| MGRN1 isoform 2 (UniProt O60291) | 0.008 |
| IGFBP3 isoform 2 (UniProt P17936) | 0.032 |
| MAP4K4 isoform 6 (UniProt O95819) | -0.168 |
| MED25 isoform 3 (UniProt Q71SY5) | 0.057 |
| MFSD11 (UniProt O43934) | 0.06 |
| IKZF1 isoform 2 (UniProt Q13422) | -0.38 (active) |
| IKZF1 (UniProt R9R4D9) | -0.055 |
| MAPK11 (UniProt Q15759) | -0.56 |
| MCM10 (UniProt Q7L590) | -0.153 |
| MCOLN3 (UniProt Q8TDD5) | 0.053 |
| JAK3 (UniProt P52333) | 0.059 |
| LSR isoform 3 (UniProt Q86X29) | -0.169 |
| MAPRE3 isoform 2 (UniProt Q9UPY8) | 0.012 |
| MFAP3 (UniProt P55082) | -0.088 |
| LMNA isoform 2 (UniProt P02545) | -0.022 |
| MAP4K2 (UniProt Q12851) | -0.413 |
| LRRCC1 (UniProt Q9C099) | 0.121 |
| MAGEA8 (UniProt P43361) | 0.052 |
| MAPK14 (UniProt Q16539) | 0.051 |
| ING5 (UniProt Q8WYH8) | 0.003 |
| MFSD12 isoform 3 (UniProt Q6NUT3) | -0.088 |
| LRFN1 (UniProt Q9P244) | -0.1 |
